Results reported in PubChem BioAssay (NCI).
About 83,000 compounds went through this panel and 20% of them were active in at least one assay; those are over-represented in the sample as a whole.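 Treatment: one concentration, 48 hours, 96-well format. Scoring: percent growth, with anything below 10 considered active.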 A number with no mark means an inactive call. Activity calls are given as the source filed them.

Experiments:
Assay in all cases: NCI-60 one-dose screen, 48 h (100 = growth as untreated, 0 = no growth, -100 = all killed)
Details in all cases: 10 µM unless noted
NCI-H23 lung = system: NCI-H23 lung
NCI-H322M lung = system: NCI-H322M lung
NCI-H460 lung = system: NCI-H460 lung
NCI-H522 lung = system: NCI-H522 lung
A549/ATCC NSCLC = system: A549/ATCC NSCLC
786-0 renal = system: 786-0 renal
COLO 205 colon = system: COLO 205 colon
DU-145 prostate = system: DU-145 prostate
K-562 leukemia = system: K-562 leukemia
MALME-3M melanoma = system: MALME-3M melanoma
MDA-MB-231 breast = system: MDA-MB-231 breast
RXF 393 renal = system: RXF 393 renal
SF-268 CNS = system: SF-268 CNS
SF-295 CNS = system: SF-295 CNS
SF-539 CNS = system: SF-539 CNS
UACC-257 melanoma = system: UACC-257 melanoma
M14 melanoma = system: M14 melanoma
HOP-62 NSCLC = system: HOP-62 NSCLC
HOP-92 NSCLC = system: HOP-92 NSCLC

| Compound | growth (NCI-H23 lung) | growth (NCI-H322M lung) | growth (NCI-H460 lung) | growth (NCI-H522 lung) | growth (A549/ATCC NSCLC) | growth (786-0 renal) | growth (COLO 205 colon) | growth (DU-145 prostate) | growth (K-562 leukemia) | growth (MALME-3M melanoma) | growth (MDA-MB-231 breast) | growth (RXF 393 renal) | growth (SF-268 CNS) | growth (SF-295 CNS) | growth (SF-539 CNS) | growth (UACC-257 melanoma) | growth (M14 melanoma) | growth (HOP-62 NSCLC) | growth (HOP-92 NSCLC) |
| --- | --- | --- | --- | --- | --- | --- | --- | --- | --- | --- | --- | --- | --- | --- | --- | --- | --- | --- | --- |
| C=C1C(=O)O[C@H]2[C@H]1CC/C(COC(=O)n1ccnc1C)=C\CC[C@@]1(C)O[C@@H]21 | 98.7% | 98.3% | 105% | 66.3% | 89.3% | 95.7% | 89.8% | 93.2% | 95.4% | 92.6% | 106% | 96.2% | 101% | 104% | 101% | 75.1% | 91% | – | – |
| ClC1c2ccccc2CCc2ccccc21 | 89.2% | 94.1% | 114% | 76.6% | 93.4% | 93.5% | 96.5% | 120% | 109% | 90.6% | 104% | 111% | 99.3% | 106% | 95% | 88.8% | 99.2% | 90% | 82.7% |
| CC1OC(n2c3ccccc3c3c4c(c5c6ccccc6[nH]c5c32)C(=O)N(CCN[C@@H]2CCC[C@H]2N)C4=O)CC(O)C1O (stereo partly specified) | 13.2% | 25.4% | -62% (active) | -9.89% (active) | 14.1% | 32.2% | 1.5% (active) | 31.8% | 1.43% (active) | 24.9% | 16.4% | 33.7% | 30.6% | 8.14% (active) | 17.8% | 29.8% | 18.7% | 5.12% (active) | 72% |
| COCCNC(C(=O)c1ccccc1)c1ccccc1 (stereo unspecified) | 103% | – | 108% | 107% | 99.8% | 92.5% | 117% | 107% | 103% | 102% | 102% | 101% | 94.3% | 98% | 99.7% | 97.6% | 100% | 100% | 85.7% |
| NC(CCCC(N)C(=O)c1ccccc1)C(=O)O (stereo unspecified) | 98.4% | 87.7% | 112% | 64.4% | 92.8% | 102% | 104% | 105% | 98.9% | 95.9% | 109% | 112% | 99.6% | 102% | 97.5% | 82.5% | 102% | 90.3% | 116% |
| COc1ccc2c(c1)OC(N(C(C)=O)C(C)=O)=C(C#N)C2c1ccc(F)cc1 (stereo unspecified) | 50.9% | 48.8% | 15.8% | -5.26% (active) | 45.1% | 28.9% | 30.2% | 37.9% | 10.2% | 62.5% | 53.1% | -2.33% (active) | 54.1% | 18.3% | 13.9% | 63% | 20.5% | 39.2% | 63.4% |
| Cc1cn(-c2nc3c(c(NCc4ccccc4)n2)COCC3)c2cccc(C(N)=O)c12 | 58.8% [0.5 µM] | 98.8% [0.5 µM] | 45.8% [0.5 µM] | 69.5% [0.5 µM] | 84% [0.5 µM] | 40.9% [0.5 µM] | 87.8% [0.5 µM] | 87.6% [0.5 µM] | – | 82.9% [0.5 µM] | 58.5% [0.5 µM] | 43.6% [0.5 µM] | 76.9% [0.5 µM] | 36.1% [0.5 µM] | 84.6% [0.5 µM] | 68.1% [0.5 µM] | 55.2% [0.5 µM] | 76.3% [0.5 µM] | 87.7% [0.5 µM] |
| O=[N+]([O-])c1ccc(NS(=O)(=O)c2cc(Cl)ccc2Cl)c2ccccc12 | 32.5% | 68.4% | – | 10.1% | 89.5% | 62.9% | 73.6% | 73% | – | 43.2% | 71% | 42.6% | 47.9% | 37.7% | 44.9% | 33.7% | 45.4% | 65.7% | 8.11% (active) |
